Assay results published in PubChem BioAssay.
For some of these results: Entries with a potency or affinity are not part of this list. Active and inactive are the calls of the source. Unless noted, no rule for the calls is given here.

Experiments:
[1] = antimalarial activity against Dd2 strain (AID 2302;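 active = growth inhibition above 50% at the single 2 µM test dose, taken to imply half-maximal potency below 2 µM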;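 also: 0% = DMSO untreated growth and 100% = chloroquine plus artemisinin killed control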); details: P. falciparum Dd2 in RBCs, LDH growth readout, 72 h; at 2 µM; stronger effect = higher value
[2] = HepG2 cytotoxicity, primary screen, cytotoxicity control for P. falciparum antimalarial project, cell-based, ATP luminescence (AID 2303;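 active = inhibition above 50%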;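 also: 0% = DMSO wells and 100% = digitonin-killed cells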); details: HepG2 viability, 24-48 h, at 10 µM, stronger effect = higher value
[3] = target: L-lactate dehydrogenase (Plasmodium falciparum (isolate CDC / Honduras)) (UniProt Q27743); assay: PfLDH activity inhibition – cell lysate, 3D7 strain, counter-screen for P. falciparum growth inhibition project (AID 2304);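 also: 0% = vehicle and 100% = reference inhibitor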; details: P. falciparum 3D7 crude extract, LDH APAD/NBT absorbance; at 2 µM; stronger effect = higher value
Sequence of L-lactate dehydrogenase (Plasmodium falciparum (isolate CDC / Honduras)) (Q27743 whole entry, looked up): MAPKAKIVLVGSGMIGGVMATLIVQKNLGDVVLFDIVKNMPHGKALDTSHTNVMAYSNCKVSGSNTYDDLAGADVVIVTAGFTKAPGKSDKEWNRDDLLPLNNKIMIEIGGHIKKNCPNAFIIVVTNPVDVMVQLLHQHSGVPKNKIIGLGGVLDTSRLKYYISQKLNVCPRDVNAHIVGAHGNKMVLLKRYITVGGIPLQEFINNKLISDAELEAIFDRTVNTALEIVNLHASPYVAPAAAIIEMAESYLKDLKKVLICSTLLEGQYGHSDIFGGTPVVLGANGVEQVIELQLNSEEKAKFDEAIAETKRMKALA

[4] = inhibition of 3D7 malaria parasite growth – strain 3D7 (AID 2306);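 also: 0% = DMSO wells and 100% = chloroquine plus artemisinin control wells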; details: P. falciparum 3D7 erythrocytic growth, LDH absorbance, 72 h; at 2 µM; stronger effect = higher value
[5] = target: Calcium-dependent protein kinase 1 (Plasmodium falciparum (isolate 3D7)) (UniProt P62344); assay: PfCDPK1 kinase inhibitors, biochemical, TCAMS library (AID 1159585; cut-off not given, nearly all actives have IC50 up to about 0.98 µM;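 also: inhibitors leave more ATP so luminescence rises with inhibition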); details: recombinant PfCDPK1, Kinase-Glo ATP depletion luminescence
Sequence of Calcium-dependent protein kinase 1 (Plasmodium falciparum (isolate 3D7)) (P62344 whole entry, looked up): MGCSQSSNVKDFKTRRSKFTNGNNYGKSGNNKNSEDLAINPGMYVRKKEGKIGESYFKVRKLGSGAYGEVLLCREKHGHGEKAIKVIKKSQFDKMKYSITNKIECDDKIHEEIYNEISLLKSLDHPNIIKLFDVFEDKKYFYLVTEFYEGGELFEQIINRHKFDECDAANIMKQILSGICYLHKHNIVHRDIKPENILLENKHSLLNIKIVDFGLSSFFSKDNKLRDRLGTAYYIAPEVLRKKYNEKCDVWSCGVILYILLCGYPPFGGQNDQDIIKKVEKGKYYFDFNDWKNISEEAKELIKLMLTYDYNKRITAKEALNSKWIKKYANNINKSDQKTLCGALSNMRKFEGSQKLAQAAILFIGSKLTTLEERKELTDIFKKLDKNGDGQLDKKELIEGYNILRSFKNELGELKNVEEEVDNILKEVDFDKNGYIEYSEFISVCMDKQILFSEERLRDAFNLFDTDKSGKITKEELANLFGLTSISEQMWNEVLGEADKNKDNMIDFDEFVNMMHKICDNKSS

[6] = target: Plasmodium falciparum protein kinase 6 (PK6, PF3D7_1337100) (UniProt Q8IDW1); assay: PfPK6 kinase inhibitors, biochemical, TCAMS library (AID 1159586); details: recombinant PfPK6, Kinase-Glo ATP depletion luminescence
Sequence of Plasmodium falciparum protein kinase 6 (PK6, PF3D7_1337100) (Q8IDW1 1-305): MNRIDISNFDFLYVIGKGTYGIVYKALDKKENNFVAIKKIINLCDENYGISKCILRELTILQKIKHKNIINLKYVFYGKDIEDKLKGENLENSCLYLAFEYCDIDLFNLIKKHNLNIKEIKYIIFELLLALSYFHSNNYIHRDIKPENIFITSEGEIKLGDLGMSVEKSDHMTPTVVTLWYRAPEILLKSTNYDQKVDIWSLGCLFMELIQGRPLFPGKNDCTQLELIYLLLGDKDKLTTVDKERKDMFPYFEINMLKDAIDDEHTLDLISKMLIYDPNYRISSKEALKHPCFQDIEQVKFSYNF

[7] = target: Protein kinase 7 (PK7), Plasmodium falciparum 3D7 (PF3D7_0213400) (UniProt Q7YTF7); assay: inhibition of Plasmodium PK7 catalytic activity – biochemical, TCAMS antimalarial set, Kinase-Glo luminescence (AID 1159587); details: recombinant PfPK7, Kinase-Glo ATP depletion luminescence
Sequence of Protein kinase 7 (PK7), Plasmodium falciparum 3D7 (PF3D7_0213400) (Q7YTF7 1-343): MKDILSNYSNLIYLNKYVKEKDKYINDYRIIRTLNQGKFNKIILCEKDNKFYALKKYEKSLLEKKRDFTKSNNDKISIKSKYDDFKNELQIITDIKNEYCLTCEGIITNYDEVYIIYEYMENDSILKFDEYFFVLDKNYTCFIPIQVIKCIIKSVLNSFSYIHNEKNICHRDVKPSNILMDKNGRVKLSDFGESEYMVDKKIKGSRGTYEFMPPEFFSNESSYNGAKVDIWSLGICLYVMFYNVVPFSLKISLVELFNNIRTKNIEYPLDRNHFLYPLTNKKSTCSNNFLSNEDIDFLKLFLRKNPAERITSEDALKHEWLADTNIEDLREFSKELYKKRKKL

[8] = target: Calcium-dependent protein kinase 4 (Plasmodium falciparum (isolate 3D7)) (UniProt Q8IBS5); assay: PfCDPK4 kinase inhibitors, biochemical, TCAMS library (AID 1159588; cut-off not given, nearly all actives have IC50 up to about 0.91 µM); details: recombinant PfCDPK4, Kinase-Glo ATP depletion luminescence
Sequence of Calcium-dependent protein kinase 4 (Plasmodium falciparum (isolate 3D7)) (Q8IBS5 whole entry, looked up): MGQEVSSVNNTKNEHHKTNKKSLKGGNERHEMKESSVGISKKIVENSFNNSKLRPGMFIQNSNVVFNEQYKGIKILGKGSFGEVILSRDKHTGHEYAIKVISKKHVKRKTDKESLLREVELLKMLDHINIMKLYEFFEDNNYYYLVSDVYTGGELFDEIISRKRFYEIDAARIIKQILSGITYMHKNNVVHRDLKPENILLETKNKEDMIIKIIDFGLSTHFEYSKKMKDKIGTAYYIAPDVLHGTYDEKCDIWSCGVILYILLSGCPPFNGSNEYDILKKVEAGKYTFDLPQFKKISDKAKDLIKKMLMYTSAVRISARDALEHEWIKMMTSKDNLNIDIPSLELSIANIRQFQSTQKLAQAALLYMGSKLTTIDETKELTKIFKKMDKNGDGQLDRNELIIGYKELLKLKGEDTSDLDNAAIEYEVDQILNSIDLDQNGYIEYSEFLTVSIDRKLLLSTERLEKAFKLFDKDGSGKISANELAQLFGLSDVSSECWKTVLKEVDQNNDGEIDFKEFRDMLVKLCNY

N#Cc1ccc(-c2ccc(C(=O)NCCCCN3CCC(c4cn(CCCO)c5ccccc45)CC3)cc2)cc1
inactive: inhibition [2] 31% | inhibition [3] -2% | outcome [5] | outcome [6] | outcome [7] | outcome [8]
active: growth inhibition [1] 56% | growth inhibition [4] 98%

Cc1[nH]cc(Br)c(=O)c1-c1ccc(Oc2ccc(OC(F)(F)F)cc2)cc1
inactive: inhibition [2] 22% | inhibition [3] -2% | outcome [5] | outcome [6] | outcome [7] | outcome [8]
active: growth inhibition [1] 92% | growth inhibition [4] 96%

O=C(Nc1ccc(CCN2CCC(c3nc(COCC(F)(F)F)c(-c4ccccc4)o3)CC2)cc1)c1ccc(F)cc1
inactive: growth inhibition [1] 3% | inhibition [2] 9% | inhibition [3] 3% | outcome [5] | outcome [6] | outcome [7] | outcome [8]
active: growth inhibition [4] 86%

CC(C)c1ccc(CN2CCC(CNC(=O)c3cc(-c4cccc(F)c4)cs3)C2)cc1 (stereo not drawn)
active: inhibition [2] 59% | growth inhibition [4] 100%
inactive: growth inhibition [1] 46% | inhibition [3] 5% | outcome [5] | outcome [6] | outcome [7] | outcome [8]

Cc1cc(N[C@@H](Cc2ccccc2)C(=O)NCc2cccc(F)c2)nc(Nc2ccccc2)n1
inactive: inhibition [2] 20% | inhibition [3] 5% | outcome [5] | outcome [6] | outcome [7] | outcome [8]
active: growth inhibition [1] 92% | growth inhibition [4] 100%

CC(C)C[C@H](NC(=O)c1cc(-c2ccc(F)cc2)no1)C(=O)O (tested in a mixture with another compound)
active: growth inhibition [4] 82%
inactive: growth inhibition [1] 4% | inhibition [2] 7% | inhibition [3] -2% | outcome [5] | outcome [6] | outcome [7] | outcome [8]

CCOC(=O)c1[nH]c2ccc(F)cc2c1NC(=O)CN1CCN(c2cccc(C(F)(F)F)c2)CC1
inactive: inhibition [2] 12% | inhibition [3] -2% | outcome [5] | outcome [6] | outcome [7] | outcome [8]
active: growth inhibition [1] 90% | growth inhibition [4] 96%

O=C(Nc1ccc(Cl)cc1C(=O)Nc1cccc(F)c1)c1ccc([N+](=O)[O-])cc1
inactive: inhibition [2] 10% | inhibition [3] 0% | outcome [5] | outcome [6] | outcome [7] | outcome [8]
active: growth inhibition [1] 54% | growth inhibition [4] 89%

O=C(Nc1ccc(Cl)cc1)c1ccc(CN2CCCN(Cc3cccc(F)c3)CC2)cc1
active: inhibition [2] 59% | growth inhibition [4] 91%
inactive: growth inhibition [1] 8% | inhibition [3] 6% | outcome [5] | outcome [6] | outcome [7] | outcome [8]

CN(C)CCOc1cc(NC(=O)Nc2cccc([N+](=O)[O-])c2)ccc1I
active: growth inhibition [1] 51% | growth inhibition [4] 102%
inactive: inhibition [2] 8% | inhibition [3] 6% | outcome [5] | outcome [6] | outcome [7] | outcome [8]

CCN(CC)CCCC(C)Nc1c(-c2ccc(C)cc2)cnc2ccccc12 (stereo not drawn)
inactive: inhibition [2] 8% | inhibition [3] 1% | outcome [5] | outcome [6] | outcome [7] | outcome [8]
active: growth inhibition [1] 65% | growth inhibition [4] 85%

Cn1nccc1C(=O)NCCNCc1cccc(-c2ccc(-c3nc4ccccc4[nH]3)s2)c1
inactive: inhibition [2] 22% | inhibition [3] -4% | outcome [5] | outcome [6] | outcome [7] | outcome [8]
active: growth inhibition [1] 94% | growth inhibition [4] 100%

Cn1c(NC2CCN(CC3CCN(C(=O)/C=C/c4ccc(Cl)c(Cl)c4)CC3)CC2)nc2ccccc21
active: growth inhibition [1] 100% | inhibition [2] 99% | growth inhibition [4] 101%
inactive: inhibition [3] 3% | outcome [5] | outcome [6] | outcome [7] | outcome [8]

Cc1cc(Nc2cc(Cl)cc(Cl)c2)nc(N)n1
inactive: growth inhibition [1] 28% | inhibition [2] -12% | inhibition [3] 3% | outcome [5] | outcome [6] | outcome [7] | outcome [8]
active: growth inhibition [4] 94%

COC(=O)c1c(NC(=O)c2cccc(C(F)(F)F)c2)sc2c1CCN(Cc1ccccc1)C2
active: growth inhibition [1] 61% | growth inhibition [4] 84%
inactive: inhibition [2] 9% | inhibition [3] 0% | outcome [5] | outcome [6] | outcome [7] | outcome [8]

COC(=O)C(NC(=O)c1ccc(-c2ccc(-c3nc4ccccc4[nH]3)s2)cc1)c1ccc(O)cc1 (stereo not drawn)
inactive: growth inhibition [1] 49% | inhibition [3] 3% | outcome [5] | outcome [6] | outcome [7] | outcome [8]
active: inhibition [2] 99% | growth inhibition [4] 83%

Cc1nnc(N2C(=N)SC(=Cc3ccc(-c4ccc(OC(F)(F)F)cc4)o3)C2=O)s1
active: growth inhibition [1] 58% | growth inhibition [4] 85%
inactive: inhibition [2] 37% | inhibition [3] -7% | outcome [5] | outcome [6] | outcome [7] | outcome [8]

COc1cccc2c1CCN(CCN1CCC(NC(=O)c3ccc(-c4cccc(Cl)c4Cl)cc3)CC1)C2
inactive: growth inhibition [1] 38% | inhibition [2] 47% | inhibition [3] -1% | outcome [5] | outcome [6] | outcome [7] | outcome [8]
active: growth inhibition [4] 100%

CC1(C)[C@H]2CC[C@@H](CNc3nc(NCCc4cnc[nH]4)nc(NCc4cc(F)ccc4F)n3)[C@@H]1C2
active: growth inhibition [1] 91% | growth inhibition [4] 100%
inactive: inhibition [2] 0% | inhibition [3] 6% | outcome [5] | outcome [6] | outcome [7] | outcome [8]

C[C@@H](Nc1nc(NCc2ccccc2)c2sccc2n1)c1ccccc1
inactive: inhibition [2] 31% | inhibition [3] -4% | outcome [5] | outcome [6] | outcome [7] | outcome [8]
active: growth inhibition [1] 75% | growth inhibition [4] 91%

CN(C)CCCOc1ccc(-c2csc(NC(N)=NCc3ccccc3)n2)cc1
inactive: inhibition [3] 5% | outcome [5] | outcome [6] | outcome [7] | outcome [8]
active: growth inhibition [1] 97% | inhibition [2] 57% | growth inhibition [4] 100%

COc1ccc2ccccc2c1C=NNc1ccnc2cc(Cl)ccc12
inactive: inhibition [2] 20% | inhibition [3] -5% | outcome [5] | outcome [6] | outcome [7] | outcome [8]
active: growth inhibition [1] 94% | growth inhibition [4] 100%

CCc1nnc2sc(-c3cccc(NC(=O)c4ccc(C)c([N+](=O)[O-])c4)c3)nn12
active: growth inhibition [4] 82%
inactive: growth inhibition [1] 46% | inhibition [2] 10% | inhibition [3] 4% | outcome [5] | outcome [6] | outcome [7] | outcome [8]

Cn1c2ccccc2c2c3ccccc3c(CNC(CO)(CO)CO)cc21
active: growth inhibition [1] 78% | inhibition [2] 67% | growth inhibition [4] 96%
inactive: inhibition [3] -1% | outcome [5] | outcome [6] | outcome [7] | outcome [8]

Cc1nn(-c2cccc(Cl)c2)c2c1C(C(=O)c1ccc3c(c1)OCO3)CC(=O)N2 (stereo not drawn)
active: growth inhibition [1] 95% | growth inhibition [4] 98%
inactive: inhibition [2] 5% | inhibition [3] -5% | outcome [5] | outcome [6] | outcome [7] | outcome [8]

O=C(Nc1cccc(CN2CCCN(Cc3cccc(Cl)c3)CC2)c1)c1ccc(Br)cc1
active: growth inhibition [4] 92%
inactive: growth inhibition [1] 16% | inhibition [2] 38% | inhibition [3] 1% | outcome [5] | outcome [6] | outcome [7] | outcome [8]

Cc1nc(N)nc(N)c1OCCCOc1ccccc1Br
inactive: inhibition [3] -3% | outcome [5] | outcome [6] | outcome [7] | outcome [8]
active: growth inhibition [1] 96% | inhibition [2] 57% | growth inhibition [4] 94%

Clc1ccc(CNc2ccnc(NCCc3coc4ccccc34)n2)c(Cl)c1
inactive: growth inhibition [1] 39% | inhibition [2] 26% | inhibition [3] -3% | outcome [5] | outcome [6] | outcome [7] | outcome [8]
active: growth inhibition [4] 86%

c1ccc(-c2cc(NCc3cccc4ccccc34)c3[nH]ncc3n2)cc1
inactive: growth inhibition [1] 5% | inhibition [2] 7% | inhibition [3] -8% | outcome [5] | outcome [6] | outcome [7] | outcome [8]
active: growth inhibition [4] 93%

O=C(NCCCCCN1CCC(c2c[nH]c3ccccc23)C1)Nc1ccc(Cl)c(Cl)c1 (stereo not drawn)
active: growth inhibition [4] 95%
inactive: growth inhibition [1] 19% | inhibition [2] 28% | inhibition [3] 1% | outcome [5] | outcome [6] | outcome [7] | outcome [8]

Cc1ccc(NC(=O)N2CCCN(CCCCCNC(=O)/C=C/c3ccc(Cl)c(Cl)c3)CC2)cc1
active: growth inhibition [4] 99%
inactive: growth inhibition [1] 2% | inhibition [2] 12% | inhibition [3] -6% | outcome [5] | outcome [6] | outcome [7] | outcome [8]

CCSc1ccc(C)cc1CON1C(N)=NC(N)=NC1(C)C
inactive: inhibition [3] 0% | outcome [5] | outcome [6] | outcome [7] | outcome [8]
active: growth inhibition [1] 96% | inhibition [2] 66% | growth inhibition [4] 94%

O[C@@H](c1ccccc1)[C@@H]1CN(CCC2C[C@@H]3CC[C@H]2C3)CC[C@@]1(O)c1ccccc1 (stereo partly drawn)
active: growth inhibition [1] 99% | growth inhibition [4] 97%
inactive: inhibition [2] -1% | inhibition [3] -2% | outcome [5] | outcome [6] | outcome [7] | outcome [8]

Cc1ccc(C(=O)Nc2ccc(OC3CCN(CCC(C)C)C3)c(Cl)c2)cc1 (stereo not drawn)
inactive: growth inhibition [1] 38% | inhibition [3] 0% | outcome [5] | outcome [6] | outcome [7] | outcome [8]
active: inhibition [2] 63% | growth inhibition [4] 83%

NC(=O)c1cnc2ccc(-c3cncs3)cc2c1Nc1ccc(F)c(Cl)c1
inactive: inhibition [2] 3% | inhibition [3] 6% | outcome [5] | outcome [6] | outcome [7] | outcome [8]
active: growth inhibition [1] 99% | growth inhibition [4] 97%

COc1ccc2ncc(F)c(CCN3C[C@H](CNCc4cc(C#N)c5c(c4)OCCO5)[C@H](O)C3)c2n1
active: growth inhibition [1] 64% | growth inhibition [4] 100%
inactive: inhibition [2] 7% | inhibition [3] -5% | outcome [5] | outcome [6] | outcome [7] | outcome [8]

O=C(Nc1ccc(-c2csc(-c3nc4ccccc4[nH]3)c2)cc1)Nc1ccc(F)c(F)c1F
active: growth inhibition [1] 64% | inhibition [2] 67% | growth inhibition [4] 100%
inactive: inhibition [3] 2% | outcome [5] | outcome [6] | outcome [7] | outcome [8]

O=C(NC1CC1)c1ccc(N2CCCCN2CCc2ccccc2)c(C(F)(F)F)c1
active: growth inhibition [1] 84% | growth inhibition [4] 98%
inactive: inhibition [2] -9% | inhibition [3] -4% | outcome [5] | outcome [6] | outcome [7] | outcome [8]

COc1ccc2c(NN=Cc3cccc(F)c3)cc(C)nc2c1
inactive: inhibition [2] 17% | inhibition [3] -4% | outcome [5] | outcome [6] | outcome [7] | outcome [8]
active: growth inhibition [1] 100% | growth inhibition [4] 101%

Cc1ccc(C(=O)Nc2ccc(C)c(OC3CCN(CCC(C)C)C3)c2)cc1 (stereo not drawn)
active: growth inhibition [1] 53% | growth inhibition [4] 99%
inactive: inhibition [2] 6% | inhibition [3] -13% | outcome [5] | outcome [6] | outcome [7] | outcome [8]

Cc1cc(N)c2cc(NC(=O)/C=C/c3ccccc3Cl)ccc2n1
active: growth inhibition [1] 98% | inhibition [2] 81% | growth inhibition [4] 100%
inactive: inhibition [3] -2% | outcome [5] | outcome [6] | outcome [7] | outcome [8]
